Source: PubChem BioAssay (Broad Institute)
aSyn 5UTR act = Activators via SNCA 5'UTR binding, MLPCN. alpha-synuclein 5'UTR reporter, activators screen. activity score, % (tested at 7.5 µM), hits read low. 300,000 tested, 7.1% active. AID 1814, 2009; in the data active = activity score below about -60%
Active calls of the source: *. The list is a sample of the results.

SMILES	aSyn 5UTR act
CC1CC(C)CN(C(=O)/C=C/c2ccc([N+](=O)[O-])s2)C1 (configuration not stated)	-97*
CSC(=CC(=O)c1ccccc1)SC	-77*
CCCc1ccc2oc(C(=O)NCCCN3CCOCC3)c(C)c2c1	-96*
O=Cc1c(N2CCN(c3ccccc3)CC2)nc2ccccn2c1=O	-86*
Cc1ccc(/C=C/C(=O)c2cc(Br)ccc2OC(=O)c2ccco2)cc1	-94*
Cc1nc2nc(-c3ccccc3)[nH]n2c(=O)c1C	-119*
Cc1ccc(OCC(=O)Nc2ccon2)c([N+](=O)[O-])c1	-91*
Nc1cccc(-c2nc3ccc(C(=O)c4ccccc4)cc3[nH]2)c1	-276*
Cc1cccc(C(=O)Nc2sc(-c3ccccc3)cc2C(=O)O)c1	-180*
S=C(c1ccc(-c2ccc(Cl)c(Cl)c2)o1)N1CCOCC1	-155*
CCOC(=O)Nc1ccc2nc3n(c(=O)c2c1)CCCCC3	-79*
CCc1ccc(N(C(=O)c2csnn2)C(C(=O)NC(C)(C)C)c2ccccn2)cc1 (configuration not stated)	-102*
CCCCc1ccc(NC(=O)Nc2cnccn2)cc1	-98*
COC(=O)N/N=C/c1ccc(Oc2ccccc2)cc1	-69*
COc1ccc(-n2ncc3c(N4CCCCC4)ncnc32)cc1	101
Fc1ccc(-c2csc(Nc3ccccn3)n2)c(F)c1	-102*
O=C(O)CCCN1C(=O)/C(=C/c2ccc(-c3nc4ccccc4s3)o2)SC1=S	-76*
Cc1coc2c1C(=O)C(=O)c1c-2ccc2c(C)cccc12	-64*
N#Cc1c(N)nc(N)nc1Nc1ccc(Br)cc1	-64*
Cc1ccc(O)c(NC(=O)CCC2CCCCC2)c1	-152*
Oc1c(C(c2ccccc2Cl)N2CCCC2)ccc2cccnc12 (configuration not stated)	97
Cc1[nH]c2ccccc2c1C(=O)CSc1nc2ccccc2c(=O)n1CCCN1CCOCC1	-67*
COCCCNCCCCOc1ccc(OCc2ccccc2)cc1	-69*
O=C(/C=C/c1ccco1)Nc1cccc2cccnc12	-168*
CC(=O)Nc1cccc(-c2cc(C)c3cc4c(cc3n2)OCO4)c1	-89*
SMILES	aSyn 5UTR act
Cc1nc2ccccc2c(=O)n1/N=C/c1c(O)ccc2oc3c(c12)CCCC3	86
COc1ccccc1CNS(=O)(=O)c1ccc(-c2cc(C)no2)cc1	80
Cc1ccc(N=C(c2cccs2)N2CCOCC2)cc1	-66*
CCOC(=O)c1ccc(NC(=O)C(CC)CC)cc1	-98*
Cn1c(NC(=O)/C=C/c2ccccc2)cc(=O)n(C)c1=O	-253*
Cc1ccccc1NC1=C/C(=N\S(=O)(=O)c2cccs2)c2ccccc2C1=O	114
Clc1ccc2oc(-c3ccccc3)nc2c1	-151*
CCCc1ccc(OCc2ccc(C(=O)NN)o2)c(OC)c1	-84*
Cc1ccc(-c2nn(CC(=O)NCc3cc(-c4nn(C)c(=O)c5ccccc45)ccc3C)c(=O)c3ccccc23)cc1	114
COc1cccc(-c2csc(NC(=O)Nc3ccccc3)n2)c1	-166*
CCn1c(=N)n(CC(=O)c2cccc([N+](=O)[O-])c2)c2ccccc21	-83*
c1ccc(-c2noc(-c3ccc4ccccc4c3)n2)cc1	77
Cc1ccc(NC(=O)c2ccc(N/N=C/c3cccc(O)c3)c([N+](=O)[O-])c2)cc1	42
COc1cccc(/C=N/NC(=O)C(=O)Nc2ccccc2OC(F)(F)C(F)F)c1O	71
Cc1ccc(NCCC(=O)c2ccc(Cl)cc2)cc1C	-99*
COc1cc2[nH]c(-c3ccc(C)cc3)cc(=O)c2cc1OC	-75*
CSc1ccc(-c2nc(CSCC(=O)N3CCOCC3)c(C)o2)cc1	-77*
C#CC[N+](C)(C)CCCCCCCCCCCC	77
Cc1ccc(C(=O)Nc2ccc(N3CCN(C)CC3)cc2)cc1	-88*
O=[N+]([O-])c1cc(C(F)(F)F)ccc1NCCOc1ccccc1	-124*
CCCOC(=O)c1ccc(NC(=O)/C=C/c2cccs2)cc1	-209*
Cc1ccccc1-c1noc(-c2ccc(Cl)cc2)n1	-192*
COc1ccc(-c2cc(COc3ccccc3)on2)cc1	-132*
O=C(Cc1c[nH]c2ccccc12)N1CCc2ccccc21	-63*
COc1cc(SC)ccc1C(=O)OCC(=O)NC1CCCC1	-94*
SMILES	aSyn 5UTR act
CCn1cc(Br)c(C(=O)Nc2sc3c(c2C(N)=O)CCCC3)n1	-102*
Cc1nn(-c2ccccc2)c2sc(C(=O)N3CCCCC3)cc12	-68*
COc1ccc(/C=C/c2noc(-c3ccccc3O)n2)cc1	-93*
Cc1ccc(-c2nc3ncccn3c2Nc2ccc3c(c2)OCCO3)cc1	-64*
O=C(COc1ccccc1-c1ccccc1)N/N=C/c1cccc2ccccc12	75
CCCc1cc(C(=O)NCCc2ccccc2)no1	-91*
O=C(Cc1nc2ccccc2[nH]1)c1ccc(Br)cc1	-190*
CNc1nnc(-c2cccc(N(C)C)c2)s1	-94*
CC(C)(O)C#Cc1ccc(C(=O)NCc2ccccc2F)cc1	-66*
COc1cc(C(=O)N/N=C(\c2ccccc2)c2ccccn2)cc(OC)c1OC	81
CSc1ccc(/C=N/NC(=O)c2cccc(O)c2)cc1	-167*
CCOC(=O)c1c(C)[nH]c(C(=O)OCC(=O)Nc2sccc2C(N)=O)c1C	-119*
CSC1=C(C#N)C(c2ccc(Cl)cc2)C2=C(CC(C)(C)CC2=O)N1 (configuration not stated)	71
O=C1OC2(CCCCC2)OC(=O)C1=CNc1ccc2c(c1)OCO2	-83*
CN(C)c1ccc(-c2noc(-c3ccccc3O)n2)cc1	71
c1ccc(-c2nc3ccccc3[nH]2)cc1	-138*
COc1cccc(-c2cc(=O)c3cc(NC(=O)c4ccc(Cl)cc4)ccc3[nH]2)c1	-68*
O=C(NC1=NCCS1)c1ccc(Br)s1	-171*
Nc1nc(COc2ccc(Cl)cc2)cs1	-93*
COc1ccc(Nc2cccc3ccccc23)cc1	-72*
CCOc1ccc(OCc2ccc(C(=O)N(CC)CC)cc2)cc1	-155*
CNC(=O)c1ccc(-c2ccc(OC)cc2)s1	-151*
Clc1ccc(OCc2nc3ccccc3[nH]2)cc1	-139*
c1ccc(-c2cnnc(-c3ccccn3)n2)cc1	-133*
Cc1cccc(NC(=O)c2ccc3c(c2)OCCO3)c1C	-113*
SMILES	aSyn 5UTR act
N=C(N)SCc1nc2ccccc2c(=O)n1-c1ccccc1	-95*
Cc1ccc(C)c(NC(=S)NNC(=O)c2sccc2C)c1	-69*
CNC(=O)c1ccc(NC(=O)/C=C/c2cccc(F)c2)cc1	-98*
O=Cc1cc(N=Nc2ccccc2Cl)ccc1O	-111*
Cc1cccc(-c2nc(C#N)c(NC3CCCCC3)o2)c1	-171*
O=C(Nc1ccc2oc(-c3ccccc3)nc2c1)c1cccs1	-295*
CC(NC(=O)Nc1ccc(Br)cc1)C(C)(C)C (configuration not stated)	-77*
Cc1cc(NC(=O)c2noc3c2CCCCC3)nn1Cc1ccc(Cl)cc1	-71*
Cc1ccn2cc(-c3ccc(NC(=O)c4ccco4)cc3)nc2c1	-95*
